According to the supplement of paper PMC7261846:
± gives the uncertainty stated by the source.

Test system: Candida albicans SNY425 biofilm
Experiment: biofilm OD600 with compound plus antifungal (OD600 (absorbance)); higher = more biofilm remaining
[1] = assay detail: disruption of 24-h mature biofilm (compound + antifungal for a second 24 h)
[2] = assay detail: sustained inhibition (compound + antifungal during 90-min adherence and 24-h growth)

SMILES	biofilm OD600 [1]	biofilm OD600 [2]
CC(C)C[C@H](NC(=O)N[C@H](C(=O)N[C@@H](CCC(N)=O)C(=O)N[C@@H](C)C=O)[C@@H]1CCNC(=N)N1)C(=O)O [Elastatinal] + OC(Cn1cncn1)(Cn1cncn1)c1ccc(F)cc1F [fluconazole] (first compound 12.5 µM)	0.249 ± 0.0066	0.16 ± 0.014
CCC(C)[C@H](NS(=O)(=O)c1cccc2ccccc12)C(=O)N[C@H](C=O)Cc1c[nH]c2ccccc12 (stereo not given in full) + OC(Cn1cncn1)(Cn1cncn1)c1ccc(F)cc1F [fluconazole] (first compound 12.5 µM)	0.249 ± 0.0046	0.14 ± 0.0069
COC(=O)C[C@H](NC(=O)[C@H](C)NC(=O)[C@@H](NC(=O)OCc1ccccc1)C(C)C)C(=O)CF + OC(Cn1cncn1)(Cn1cncn1)c1ccc(F)cc1F [fluconazole] (first compound 12.5 µM)	0.283 ± 0.0098	0.12 ± 0.0089
C[C@]1(Cn2ccnn2)[C@H](C(=O)O)N2C(=O)C[C@H]2S1(=O)=O [Tazobactam] + OC(Cn1cncn1)(Cn1cncn1)c1ccc(F)cc1F [fluconazole] (first compound 12.5 µM)	0.283 ± 0.011	0.12 ± 0.0072
CCOC(=O)[C@H](CCc1ccccc1)N[C@@H](C)C(=O)N1CCC[C@H]1C(=O)O [Enalapril] + C[C@@H]1[C@H](O)[C@@H](C)/C=C/C=C/C=C/C=C/C=C/C=C/C=C/[C@H](O[C@@H]2O[C@H](C)[C@@H](O)[C@H](N)[C@@H]2O)C[C@@H]2O[C@](O)(C[C@@H](O)C[C@@H](O)[C@H](O)CC[C@@H](O)C[C@@H](O)CC(=O)O[C@H]1C)C[C@H](O)[C@H]2C(=O)O [amphotericin B] (first compound 12.5 µM)	0.279 ± 0.0057	0.197 ± 0.023
Cc1ccc(S(=O)(=O)N[C@@H](Cc2ccccc2)C(=O)CCl)cc1 + OC(Cn1cncn1)(Cn1cncn1)c1ccc(F)cc1F [fluconazole] (first compound 4 µM)	0.241 ± 0.01	0.0966 ± 0.012
CCCCC[C@H](CC(=O)NO)C(=O)N[C@H](C(=O)N1CCC[C@H]1CO)C(C)C [Actinonin] + CC[C@H](C)C[C@H](C)CCCCCCCCC(=O)N[C@H]1C[C@@H](O)[C@@H](NCCN)NC(=O)[C@@H]2[C@@H](O)CCN2C(=O)[C@H]([C@H](O)CCN)NC(=O)[C@H]([C@H](O)[C@@H](O)c2ccc(O)cc2)NC(=O)[C@@H]2C[C@@H](O)CN2C(=O)[C@H]([C@@H](C)O)NC1=O [caspofungin] (first compound 12.5 µM)	0.263 ± 0.021	0.182 ± 0.0058
CCC[C@@]1(CCc2ccccc2)CC(O)=C([C@H](CC)c2cccc(NS(=O)(=O)c3ccc(C(F)(F)F)cn3)c2)C(=O)O1 [tipranavir] + OC(Cn1cncn1)(Cn1cncn1)c1ccc(F)cc1F [fluconazole] (first compound 12.5 µM)	0.256 ± 0.0057	0.143 ± 0.0085
CC(C)CN(C[C@@H](O)[C@H](Cc1ccccc1)NC(=O)O[C@H]1CCOC1)S(=O)(=O)c1ccc(N)cc1 [amprenavir] + CC[C@H](C)C[C@H](C)CCCCCCCCC(=O)N[C@H]1C[C@@H](O)[C@@H](NCCN)NC(=O)[C@@H]2[C@@H](O)CCN2C(=O)[C@H]([C@H](O)CCN)NC(=O)[C@H]([C@H](O)[C@@H](O)c2ccc(O)cc2)NC(=O)[C@@H]2C[C@@H](O)CN2C(=O)[C@H]([C@@H](C)O)NC1=O [caspofungin] (first compound 12.5 µM)	0.271 ± 0.014	0.201 ± 0.013
CCN1C(=O)C=CC1=O [N-Ethylmaleimide] + CC[C@H](C)C[C@H](C)CCCCCCCCC(=O)N[C@H]1C[C@@H](O)[C@@H](NCCN)NC(=O)[C@@H]2[C@@H](O)CCN2C(=O)[C@H]([C@H](O)CCN)NC(=O)[C@H]([C@H](O)[C@@H](O)c2ccc(O)cc2)NC(=O)[C@@H]2C[C@@H](O)CN2C(=O)[C@H]([C@@H](C)O)NC1=O [caspofungin] (first compound 4 µM)	0.281 ± 0.013	0.17 ± 0.0037
NCCCC[C@H](N[C@@H](CCc1ccccc1)C(=O)O)C(=O)N1CCC[C@H]1C(=O)O [Lisinopril] + C[C@@H]1[C@H](O)[C@@H](C)/C=C/C=C/C=C/C=C/C=C/C=C/C=C/[C@H](O[C@@H]2O[C@H](C)[C@@H](O)[C@H](N)[C@@H]2O)C[C@@H]2O[C@](O)(C[C@@H](O)C[C@@H](O)[C@H](O)CC[C@@H](O)C[C@@H](O)CC(=O)O[C@H]1C)C[C@H](O)[C@H]2C(=O)O [amphotericin B] (first compound 12.5 µM)	0.27 ± 0.012	0.173 ± 0.014
O=C1Nc2ccc([N+](=O)[O-])cc2C1=O [5-Nitroisatin] + OC(Cn1cncn1)(Cn1cncn1)c1ccc(F)cc1F [fluconazole] (first compound 12.5 µM)	0.249 ± 0.0083	0.107 ± 0.011
CCCCCCCCCC(=O)N[C@@H](CCCN=C(N)N)C(=O)N[C@H](C(=O)N[C@@H](CCCCN)C(=O)N[C@@H](CCCN=C(N)N)C(=O)CCl)C(C)C + OC(Cn1cncn1)(Cn1cncn1)c1ccc(F)cc1F [fluconazole] (first compound 4 µM)	0.267 ± 0.0072	0.108 ± 0.005
CC(C)C[C@H](NP(=O)(O)O[C@@H]1O[C@@H](C)[C@H](O)[C@@H](O)[C@H]1O)C(=O)N[C@@H](Cc1c[nH]c2ccccc12)C(=O)O [Phosphoramidon] + OC(Cn1cncn1)(Cn1cncn1)c1ccc(F)cc1F [fluconazole] (first compound 12.5 µM)	0.255 ± 0.0097	0.156 ± 0.0037
Cc1c(O)cccc1C(=O)N[C@@H](CSc1ccccc1)[C@H](O)CN1C[C@H]2CCCC[C@H]2C[C@H]1C(=O)NC(C)(C)C [nelfinavir] + CC[C@H](C)C[C@H](C)CCCCCCCCC(=O)N[C@H]1C[C@@H](O)[C@@H](NCCN)NC(=O)[C@@H]2[C@@H](O)CCN2C(=O)[C@H]([C@H](O)CCN)NC(=O)[C@H]([C@H](O)[C@@H](O)c2ccc(O)cc2)NC(=O)[C@@H]2C[C@@H](O)CN2C(=O)[C@H]([C@@H](C)O)NC1=O [caspofungin] (first compound 12.5 µM)	0.17 ± 0.0053	0.127 ± 0.019
CC(C)C[C@H](NC(=O)N[C@H](C(=O)N[C@@H](CCC(N)=O)C(=O)N[C@@H](C)C=O)[C@@H]1CCNC(=N)N1)C(=O)O [Elastatinal] + C[C@@H]1[C@H](O)[C@@H](C)/C=C/C=C/C=C/C=C/C=C/C=C/C=C/[C@H](O[C@@H]2O[C@H](C)[C@@H](O)[C@H](N)[C@@H]2O)C[C@@H]2O[C@](O)(C[C@@H](O)C[C@@H](O)[C@H](O)CC[C@@H](O)C[C@@H](O)CC(=O)O[C@H]1C)C[C@H](O)[C@H]2C(=O)O [amphotericin B] (first compound 12.5 µM)	0.273 ± 0.0073	0.21 ± 0.0065
CC(C)(C)NC(=O)[C@@H]1CN(Cc2cccnc2)CCN1C[C@@H](O)C[C@@H](Cc1ccccc1)C(=O)N[C@H]1c2ccccc2C[C@H]1O [indinavir] + CC[C@H](C)C[C@H](C)CCCCCCCCC(=O)N[C@H]1C[C@@H](O)[C@@H](NCCN)NC(=O)[C@@H]2[C@@H](O)CCN2C(=O)[C@H]([C@H](O)CCN)NC(=O)[C@H]([C@H](O)[C@@H](O)c2ccc(O)cc2)NC(=O)[C@@H]2C[C@@H](O)CN2C(=O)[C@H]([C@@H](C)O)NC1=O [caspofungin] (first compound 12.5 µM)	0.227 ± 0.0078	0.207 ± 0.011
C[C@H](CS)C(=O)N1CCC[C@H]1C(=O)O [Captopril] + CC[C@H](C)C[C@H](C)CCCCCCCCC(=O)N[C@H]1C[C@@H](O)[C@@H](NCCN)NC(=O)[C@@H]2[C@@H](O)CCN2C(=O)[C@H]([C@H](O)CCN)NC(=O)[C@H]([C@H](O)[C@@H](O)c2ccc(O)cc2)NC(=O)[C@@H]2C[C@@H](O)CN2C(=O)[C@H]([C@@H](C)O)NC1=O [caspofungin] (first compound 12.5 µM)	0.286 ± 0.011	0.198 ± 0.0082
NC(N)=NCCC[C@H](NC(=O)[C@@H]1CCCN1C(=O)[C@H](N)Cc1ccccc1)C(=O)CCl + CC[C@H](C)C[C@H](C)CCCCCCCCC(=O)N[C@H]1C[C@@H](O)[C@@H](NCCN)NC(=O)[C@@H]2[C@@H](O)CCN2C(=O)[C@H]([C@H](O)CCN)NC(=O)[C@H]([C@H](O)[C@@H](O)c2ccc(O)cc2)NC(=O)[C@@H]2C[C@@H](O)CN2C(=O)[C@H]([C@@H](C)O)NC1=O [caspofungin] (first compound 12.5 µM)	0.274 ± 0.0098	0.189 ± 0.011
CC(C)CC(=O)N[C@H](C(=O)N[C@H](C(=O)N[C@@H](CC(C)C)[C@@H](O)CC(=O)N[C@@H](C)C(=O)N[C@@H](CC(C)C)[C@@H](O)CC(=O)O)C(C)C)C(C)C [Pepstatin A] + C[C@@H]1[C@H](O)[C@@H](C)/C=C/C=C/C=C/C=C/C=C/C=C/C=C/[C@H](O[C@@H]2O[C@H](C)[C@@H](O)[C@H](N)[C@@H]2O)C[C@@H]2O[C@](O)(C[C@@H](O)C[C@@H](O)[C@H](O)CC[C@@H](O)C[C@@H](O)CC(=O)O[C@H]1C)C[C@H](O)[C@H]2C(=O)O [amphotericin B] (first compound 12.5 µM)	0.272 ± 0.0097	0.199 ± 0.011
